Results taken from ChEMBL document CHEMBL3433997, “St. Jude Leishmania screening dataset” (2016).

What follows are compounds tested against Glucose transporter (Leishmania mexicana) (UniProt O61059) (assay: ST_JUDE_LEISH: Cytotoxicity at 2uM final concentration against transgenic Leishmania Mexicana promastigotes LmGT2 that are glucose transport deficient and complemented with the L. Mexicana glucose transporter 2. Activity is measured by DNA content using SYBR green in vitro).
Format: functional

Structure (SMILES) | inhibition
Cc1ccc2c(=O)n(C)c(=O)n(C)c2n1 | 1.62%
CCc1cc(=O)[nH]c(-n2nc(C)cc2NC(=O)CC(c2ccccc2)c2ccccc2)n1 | -1.68%
Cc1ccc(Nc2nc(N)c3ccccc3n2)cc1 | 4.74%
Cc1c(C(=O)Nc2cc(Sc3ccc(F)cc3)cc([N+](=O)[O-])c2)sc2ncn(Cc3ccccc3F)c(=O)c12 | 8.4%
COc1cccc(NC(=O)Nc2ccc(Nc3nc(C)cc(N(C)C)n3)cc2)c1 | -4.92%
CC1(C)Cc2c([nH]c3ccccc23)C(CCCCCCCCC2=NC(C)(C)Cc3c2[nH]c2ccccc32)=N1 | 0.21%
COc1ccc2c(=O)ccn(CCN3CCC(NCc4ccc5c(n4)NC(=O)CS5)CC3)c2c1 | 3.24%
CCOc1ccc(S(=O)(=O)N(C)c2ccc(OCC(=O)Nc3nccs3)cc2)cc1 | 1.43%
COc1ccc(Cc2c(C)nc3nc(N)nc(N)c3c2C)cc1OC | 12.1%
CCCCCCn1c(Sc2ccc(C#N)c([N+](=O)[O-])c2)nnc1-c1cccc(Cl)c1 | 0.88%
CCn1c(-c2nonc2N)nc2c(-c3cccc(NC(=O)Nc4cccc(OC)c4)c3)ncc(OCCCN)c21 | 1.32%
Fc1cccc(COc2ccc(Nc3ncnc4sc(C#Cc5ncc[nH]5)cc34)cc2Cl)c1 | -0.59%
COc1ccc(NC(=O)Nc2cccc(-c3ccncc3)c2)cc1N1CCN(C)CC1 | 7.22%
Cc1cccc(-c2nc(Nc3ccncc3)c3ccc([N+](=O)[O-])cc3n2)n1 | 3.86%
CCCCCCCn1c(=N)n(CC(O)c2ccc(Cl)c(Cl)c2)c2ccccc21 (stereo not given) | 13.2%
CC(C)CN1C(=O)C(c2ccc(F)c(F)c2)=C(O)C1c1ccccc1 (stereo not given) | -7.87%
CS(=O)(=O)Nc1ccc(OCCCCCCOc2ccc(NS(C)(=O)=O)cc2)cc1 | 2.14%
C=C(C)COc1ccc(-c2n[nH]c(C(F)(F)F)c2-c2ccccc2OC)c(O)c1 | 6.48%
CCn1ccc2c(N3CCCS3(=O)=O)cc(C(=O)N[C@@H](Cc3ccccc3)[C@H](O)CNC(C)(C)c3cccc(OC)c3)cc21 | 1.49%
COc1ccc2nc(C)cc(N/N=C/c3ccccc3[N+](=O)[O-])c2c1 | -0.41%

Structure (SMILES) | inhibition
CCc1cn(CC(=O)N(CCOc2ccc(-c3ccc(C(F)(F)F)cc3)cc2)CCN(CC)CC)c(SCc2ccc(F)cc2)nc1=O | -0.06%
O=C(Nc1cccc(-c2cccc(-c3nc4cc(C(F)(F)F)ccc4[nH]3)c2)c1)Nc1ccc(F)c(F)c1F | 0.55%
Cc1ccc(O)cc1Nc1ccnc2cc(-c3csc(CN(C)CCN(C)C)n3)ccc12 | 0.38%
COc1cc(NC(=O)Nc2ccc([N+](=O)[O-])cc2OC)c(OC)cc1Cl | 5%
CCCNC(=O)CN1CN(c2ccccc2)C2(CCN(C(=O)c3ccc(C(C)(C)C)cc3)CC2)C1=O | -0.87%
CN(C)Cc1cccc2nc(-c3csc(Cc4cc(Cl)ccc4OCc4ccccc4)n3)[nH]c12 | 1.88%
CS(=O)(=O)NCCCNCc1cccc(-c2csc(-c3nc4ccccc4[nH]3)c2)c1 | -0.84%
CCN(CC)CCN(Cc1ccc(-c2ccc(C(F)(F)F)cc2)cc1)C(=O)Cn1c(CCc2cccc(F)c2F)nc(=O)c2ccc(C(F)(F)F)cc21 | 1.99%
CCCC(C)Nc1nc(C)cc(N[C@@H](CC(C)C)C(=O)NCCc2ccccc2)n1 (stereo not given in full) | 8.06%
COc1ccc2nccc([C@@H](O)CN3CCC(NCc4cc5cc(OC(F)(F)F)ccc5[nH]4)CC3)c2c1 | 3.79%
COc1cc2nc(NCCc3ccccc3)nc(NCc3cnn(C)c3C)c2cc1OC | 7.1%
Cc1cc(N(C)CCCN(C)C)nc(Nc2ccc(Br)cc2)n1 | 2.6%
COc1ccc(CSC2CCCCC23NC(=S)NC3=S)cc1 (stereo not given) | 3.2%
CCc1nc2ccc(C(=O)OC)nc2n1Cc1ccc2oc(-c3ccccc3N)c(Br)c2c1 | 1.6%
COc1cc(C(=O)NCCCN2CCN(c3cccc(Cl)c3)CC2)ccc1-c1cc2cc(Cl)c(Cl)cc2[nH]1 | 3.53%
CN1CCN(CCCN(Cc2cccc(-c3ccc(CNC4CCCC4)cc3)c2)C(=O)CCC2CCCC2)CC1 | 3.62%
O=C(NCC1CCN(CCN2CCc3ccc4c(c3C2)OCO4)CC1)c1ccc(-c2ccc(C(F)(F)F)cc2)cc1 | 1.81%
COc1ccc(Nc2nccc(-c3c(-c4cccc(NC(=O)c5c(F)cccc5F)c4)nn4ccccc34)n2)cc1Cl | -0.51%
Cc1cc(-c2ccc(S(=O)(=O)Nc3cc4c(cc3OC(C)C)CCN(C)CC4)cc2)ccc1Cl | -2.35%
Cc1cc2nc(-c3ccc(/C=C/C(=O)NC4CCN(Cc5ccccc5)CC4)cc3)[nH]c2cc1C | -2.3%
